Assay [1] relates to PRMT1 (protein arginine N-methyltransferase 1). Kind of assay: small molecules binding arginine methyltransferase PRMT1 – biochemical, small-molecule microarray, 635 nm fluorescence, primary screen (AID 1088).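 Also: binding of Prmt1 protein to compounds spotted on small-molecule microarray slides.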 The settings on record: higher = more signal.
Assay [2] is described as follows: growth effects on S. cerevisiae YJM789 – YJM789 clinical isolate, OD600, 24 h, basal, primary screen (AID 1089).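 Also: growth of clinical yeast isolate S. cerevisiae YJM 789 seeded 1000 cells per well; test concentration not given here.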 The settings on record: higher = more signal, called active from +8 up or from −8 down.
The nature of assay [3]: S. pombe growth modifiers, basal conditions – strain 972, OD600, 24 h, no modulator, primary screen (AID 1090).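 Also: basal condition with compound alone and no growth modifier present; test concentration not given here.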 The note with it: S. pombe 972 growth, higher = more signal, called active from +8 up or from −8 down.
Assay [4] can be described thus: budding yeast growth modifiers under rapamycin – strain BY4716, OD600, 96 h, primary screen (AID 1091). Also: test concentration not given here. The note with it: S. cerevisiae BY4716 + rapamycin, higher = more signal, called active from +8 up or from −8 down.
Assay [5] has as its target Torsin-1A-interacting protein 2 (Homo sapiens) (UniProt Q8NFQ8). Briefly: small molecules binding lysate-expressed LULL1 – cell lysate, human LULL1 lysate, 635/667 nm fluorescence, primary screen (AID 1092).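 Also: probe is lysate of COS7 cells overexpressing human LULL1; score merges per-feature 667 nm fluorescence with signal-to-noise.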 The note with it: small-molecule microarray, hLULL1 lysate binding, 635 nm fluorescence; higher = more signal.
The nature of assay [6]: optical density change of DRC41 E. coli – strain DRC41, OD650, 24 h, E. coli filamentation project, primary screen (AID 1093).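 Also: MC1000 strain lacking acrAB efflux and sulA so SOS filamentation is blocked; test concentration not given here.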 The settings on record: E. coli DRC41 growth, higher = more signal, called active from +8 up or from −8 down.
The nature of assay [7]: probe aLefty2 binding to arrayed compounds – biochemical, biotinylated probe, 635/667 nm fluorescence, primary screen (AID 1094).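 Also: score merges spot fluorescence near 667 nm with spot signal-to-noise ratio.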 The settings on record: small-molecule microarray, higher = more signal.
Assay [8] relates to Noggin (protein binding on small-molecule microarray). Kind of assay: small molecules binding Noggin protein – biochemical, 635/667 nm fluorescence, primary screen (AID 1095).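 Also: score merges 667 nm feature fluorescence with signal to noise over triplicate slides.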 The note with it: 635 nm fluorescence, higher = more signal.
The target of assay [9] is Neurogenic locus notch homolog protein 3 (Homo sapiens) (UniProt Q9UM47). Kind of assay: small molecules binding NOTCH3 protein – biochemical, 635/667 nm fluorescence, primary screen (AID 1096). The note with it: small-molecule microarray, 635 nm fluorescence, higher = more signal.
Neurogenic locus notch homolog protein 3 (Homo sapiens), sequence (Q9UM47 whole entry, looked up): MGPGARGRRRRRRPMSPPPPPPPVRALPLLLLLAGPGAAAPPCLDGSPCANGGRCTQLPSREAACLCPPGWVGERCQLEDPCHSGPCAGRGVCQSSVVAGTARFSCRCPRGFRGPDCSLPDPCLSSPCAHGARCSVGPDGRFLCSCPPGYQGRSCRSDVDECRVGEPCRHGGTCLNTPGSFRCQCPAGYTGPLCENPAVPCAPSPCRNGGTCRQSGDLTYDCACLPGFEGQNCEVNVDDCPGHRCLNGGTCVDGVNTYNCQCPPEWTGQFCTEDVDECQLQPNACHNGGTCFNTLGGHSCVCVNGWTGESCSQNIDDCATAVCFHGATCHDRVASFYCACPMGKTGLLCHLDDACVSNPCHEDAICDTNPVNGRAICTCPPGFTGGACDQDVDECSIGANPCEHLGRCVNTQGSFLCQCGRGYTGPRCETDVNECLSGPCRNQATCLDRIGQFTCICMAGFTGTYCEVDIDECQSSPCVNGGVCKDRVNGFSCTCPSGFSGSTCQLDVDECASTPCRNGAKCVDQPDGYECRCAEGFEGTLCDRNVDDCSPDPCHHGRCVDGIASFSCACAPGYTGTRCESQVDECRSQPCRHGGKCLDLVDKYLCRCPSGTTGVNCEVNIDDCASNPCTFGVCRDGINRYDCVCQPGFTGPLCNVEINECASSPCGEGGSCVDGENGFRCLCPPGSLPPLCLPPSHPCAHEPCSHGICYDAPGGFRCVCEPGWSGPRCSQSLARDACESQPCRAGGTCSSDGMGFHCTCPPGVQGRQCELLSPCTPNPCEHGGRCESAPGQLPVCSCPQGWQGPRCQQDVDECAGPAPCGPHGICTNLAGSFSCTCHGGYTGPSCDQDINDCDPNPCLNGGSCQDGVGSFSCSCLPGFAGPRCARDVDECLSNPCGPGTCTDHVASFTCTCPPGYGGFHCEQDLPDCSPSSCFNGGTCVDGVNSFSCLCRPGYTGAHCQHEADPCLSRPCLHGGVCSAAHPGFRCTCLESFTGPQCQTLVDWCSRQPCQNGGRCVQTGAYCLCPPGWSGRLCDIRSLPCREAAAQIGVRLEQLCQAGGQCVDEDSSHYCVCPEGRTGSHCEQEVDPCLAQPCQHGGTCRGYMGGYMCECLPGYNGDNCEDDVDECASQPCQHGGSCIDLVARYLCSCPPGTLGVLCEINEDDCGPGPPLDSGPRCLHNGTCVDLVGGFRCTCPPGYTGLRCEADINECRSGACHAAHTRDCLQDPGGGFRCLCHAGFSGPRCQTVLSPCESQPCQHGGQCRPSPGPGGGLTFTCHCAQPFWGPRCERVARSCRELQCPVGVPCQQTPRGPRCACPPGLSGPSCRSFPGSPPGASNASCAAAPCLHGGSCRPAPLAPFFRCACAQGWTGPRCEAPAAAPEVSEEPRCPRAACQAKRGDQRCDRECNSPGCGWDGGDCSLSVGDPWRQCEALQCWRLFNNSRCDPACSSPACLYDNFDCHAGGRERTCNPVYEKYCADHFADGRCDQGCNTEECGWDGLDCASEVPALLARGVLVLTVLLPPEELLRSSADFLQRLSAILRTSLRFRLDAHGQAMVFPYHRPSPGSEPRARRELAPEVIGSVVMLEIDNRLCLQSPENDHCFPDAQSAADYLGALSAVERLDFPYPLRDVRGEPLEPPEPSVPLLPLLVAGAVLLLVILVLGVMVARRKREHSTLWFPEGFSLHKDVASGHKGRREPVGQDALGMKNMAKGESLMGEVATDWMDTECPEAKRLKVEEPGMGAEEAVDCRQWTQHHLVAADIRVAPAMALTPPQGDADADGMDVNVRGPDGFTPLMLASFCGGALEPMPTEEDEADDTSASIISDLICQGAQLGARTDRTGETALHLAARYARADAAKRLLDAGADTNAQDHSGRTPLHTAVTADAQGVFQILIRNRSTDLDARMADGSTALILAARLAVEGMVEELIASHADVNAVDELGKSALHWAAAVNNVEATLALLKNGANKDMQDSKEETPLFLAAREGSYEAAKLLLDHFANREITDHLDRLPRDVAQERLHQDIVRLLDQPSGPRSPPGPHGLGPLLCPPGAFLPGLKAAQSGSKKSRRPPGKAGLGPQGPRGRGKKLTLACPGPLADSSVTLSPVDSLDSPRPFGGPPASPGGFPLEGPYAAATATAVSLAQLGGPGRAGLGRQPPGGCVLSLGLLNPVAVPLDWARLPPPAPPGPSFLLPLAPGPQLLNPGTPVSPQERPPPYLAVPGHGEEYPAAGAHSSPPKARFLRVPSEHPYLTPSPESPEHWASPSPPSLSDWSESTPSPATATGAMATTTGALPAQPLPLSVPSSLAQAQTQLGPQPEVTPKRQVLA
The nature of assay [10]: probe aEGFR binding to arrayed compounds – biochemical, biotinylated probe, 635/667 nm fluorescence, primary screen (AID 1097).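 Also: probe is a biotinylated anti-EGFR antibody binding compounds printed on slides; score combines fluorescence near 667 nm and signal to noise of each spot.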 The settings on record: small-molecule microarray, higher = more signal.
The test system of assay [11] is Plasmodium falciparum Sir2 (PF13_0152, Sir2A). Kind of assay: Plasmodium falciparum Sir2A binding compounds – biochemical, small-molecule microarray, 635 nm fluorescence, primary screen (AID 1098).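 Also: score merges spot fluorescence intensity with its signal-to-noise ratio.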 The settings on record: fluorescence 635 nm, higher = more signal.
Assay [12] is described as follows: probe aDKK1 binding to arrayed compounds – biochemical, biotinylated probe, 635/667 nm fluorescence, primary screen (AID 1099).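 Also: score merges 667nm spot fluorescence with signal to noise across triplicate slides; reference of the scale not given here.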 The note with it: small-molecule microarray, higher = more signal.
A short description of assay [13]: probe aCHRDL2 binding to arrayed compounds – biochemical, biotinylated probe, 635/667 nm fluorescence, primary screen (AID 1100). The settings on record: small-molecule microarray, higher = more signal.
The nature of assay [14]: change in splice reporter luminescence, either direction, cell-based, HEK293, spliceosome inhibition project, primary screen (AID 1101).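 Also: HEK293 cells carrying a splicing-competent luciferase reporter gene; test concentration not given here.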 The settings on record: HEK293 splicing luciferase reporter, 24 h, higher = more signal, called active from +8 up or from −8 down. For orientation: Reporter assays use an easily measured gene product as a stand-in for the process of interest.

Assay [15] concerns the target Fibroblast growth factor 10 (Homo sapiens) (UniProt O15520). Kind of assay: compounds binding fibroblast growth factor 10 – biochemical, small-molecule microarray, 635 nm fluorescence, primary screen (AID 1102). The note with it: FGF10 binding, fluorescence 635 nm, higher = more signal.
For assay [16], the system named is glycogen synthase kinase-3 (GSK3A per assay name; protocol says GSK3B). Briefly: compounds binding glycogen synthase kinase-3 – biochemical, small-molecule microarray, 635 nm fluorescence, GSK3A, primary screen (AID 1103). Also: the record names both GSK3A and GSK3B. The settings on record: fluorescence 635 nm, higher = more signal.
Assay [17] has as its target Epidermal growth factor receptor (Homo sapiens) (UniProt P00533). Kind of assay: compounds binding epidermal growth factor receptor – biochemical, small-molecule microarray, 635 nm fluorescence, primary screen (AID 1104).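 Also: score merges 667 nm emission intensity with spot signal to noise over triplicate slides.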 The note with it: EGFR binding, higher = more signal.
Assay [18] addresses Follistatin-related protein 3 (Homo sapiens) (UniProt O95633). Kind of assay: compounds binding follistatin-related protein 3 – biochemical, small-molecule microarray, 635 nm fluorescence, primary screen (AID 1105).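 Also: score merges emission near 667 nm and signal to noise per printed spot across three slides.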 The settings on record: FSTL3 binding, higher = more signal.
The target of assay [19] is Dickkopf-related protein 1 (Homo sapiens) (UniProt O94907). Kind of assay: small molecules binding DKK1 protein – biochemical, small-molecule microarray, 635 nm fluorescence scan, primary screen (AID 1106).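 Also: score merges emission near 667 nm with signal to noise over three replicate slides.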 The settings on record: higher = more signal.
Dickkopf-related protein 1 (Homo sapiens), sequence (O94907 whole entry, looked up): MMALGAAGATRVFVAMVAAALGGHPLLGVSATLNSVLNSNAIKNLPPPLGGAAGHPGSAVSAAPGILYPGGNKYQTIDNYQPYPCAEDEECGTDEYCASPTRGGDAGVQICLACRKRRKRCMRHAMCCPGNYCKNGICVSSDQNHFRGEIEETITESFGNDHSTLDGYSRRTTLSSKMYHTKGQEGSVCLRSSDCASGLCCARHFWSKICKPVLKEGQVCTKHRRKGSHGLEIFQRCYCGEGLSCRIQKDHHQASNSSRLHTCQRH
For assay [20], the system named is Inhibin beta A chain (activin A). Briefly: small molecules binding activin A – biochemical, small-molecule microarray, 635 nm fluorescence scan, primary screen (AID 1107).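 Also: mouse activin A protein probed at 4.33 µg/mL on printed slides; score merges bound-protein fluorescence near 667 nm with spot signal-to-noise.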 The note with it: INHBA, higher = more signal.

Calls of active or inactive are those of the source.

The results in this text go back to PubChem BioAssay.

Fibroblast growth factor 10 (Homo sapiens), sequence (O15520 whole entry, looked up): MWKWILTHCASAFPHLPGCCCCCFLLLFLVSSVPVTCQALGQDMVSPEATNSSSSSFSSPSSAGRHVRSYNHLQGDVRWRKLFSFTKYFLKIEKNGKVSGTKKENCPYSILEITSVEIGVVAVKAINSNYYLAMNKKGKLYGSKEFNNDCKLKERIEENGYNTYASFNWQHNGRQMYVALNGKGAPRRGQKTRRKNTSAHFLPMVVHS
Torsin-1A-interacting protein 2 (Homo sapiens), sequence (Q8NFQ8 whole entry, looked up): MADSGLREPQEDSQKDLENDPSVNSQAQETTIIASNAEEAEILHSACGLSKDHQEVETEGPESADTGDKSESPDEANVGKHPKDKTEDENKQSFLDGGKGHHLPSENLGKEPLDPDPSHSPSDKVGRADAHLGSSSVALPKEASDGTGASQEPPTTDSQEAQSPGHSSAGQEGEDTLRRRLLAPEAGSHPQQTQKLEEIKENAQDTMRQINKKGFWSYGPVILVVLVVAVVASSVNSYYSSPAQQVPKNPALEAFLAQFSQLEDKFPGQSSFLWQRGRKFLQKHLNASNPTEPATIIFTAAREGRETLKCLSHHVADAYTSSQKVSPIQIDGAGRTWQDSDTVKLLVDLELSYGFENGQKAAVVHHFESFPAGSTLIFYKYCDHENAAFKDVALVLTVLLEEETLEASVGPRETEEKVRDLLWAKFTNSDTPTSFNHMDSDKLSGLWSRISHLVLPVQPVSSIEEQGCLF
Follistatin-related protein 3 (Homo sapiens), sequence (O95633 whole entry, looked up): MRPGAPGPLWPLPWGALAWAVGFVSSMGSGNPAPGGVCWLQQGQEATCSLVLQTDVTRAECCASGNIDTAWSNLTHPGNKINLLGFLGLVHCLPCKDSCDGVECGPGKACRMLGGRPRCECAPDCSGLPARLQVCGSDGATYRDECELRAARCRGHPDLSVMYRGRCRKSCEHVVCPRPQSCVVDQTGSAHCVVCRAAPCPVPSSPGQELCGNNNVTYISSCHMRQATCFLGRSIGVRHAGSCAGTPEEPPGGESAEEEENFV
Epidermal growth factor receptor (Homo sapiens), sequence (P00533 whole entry, looked up): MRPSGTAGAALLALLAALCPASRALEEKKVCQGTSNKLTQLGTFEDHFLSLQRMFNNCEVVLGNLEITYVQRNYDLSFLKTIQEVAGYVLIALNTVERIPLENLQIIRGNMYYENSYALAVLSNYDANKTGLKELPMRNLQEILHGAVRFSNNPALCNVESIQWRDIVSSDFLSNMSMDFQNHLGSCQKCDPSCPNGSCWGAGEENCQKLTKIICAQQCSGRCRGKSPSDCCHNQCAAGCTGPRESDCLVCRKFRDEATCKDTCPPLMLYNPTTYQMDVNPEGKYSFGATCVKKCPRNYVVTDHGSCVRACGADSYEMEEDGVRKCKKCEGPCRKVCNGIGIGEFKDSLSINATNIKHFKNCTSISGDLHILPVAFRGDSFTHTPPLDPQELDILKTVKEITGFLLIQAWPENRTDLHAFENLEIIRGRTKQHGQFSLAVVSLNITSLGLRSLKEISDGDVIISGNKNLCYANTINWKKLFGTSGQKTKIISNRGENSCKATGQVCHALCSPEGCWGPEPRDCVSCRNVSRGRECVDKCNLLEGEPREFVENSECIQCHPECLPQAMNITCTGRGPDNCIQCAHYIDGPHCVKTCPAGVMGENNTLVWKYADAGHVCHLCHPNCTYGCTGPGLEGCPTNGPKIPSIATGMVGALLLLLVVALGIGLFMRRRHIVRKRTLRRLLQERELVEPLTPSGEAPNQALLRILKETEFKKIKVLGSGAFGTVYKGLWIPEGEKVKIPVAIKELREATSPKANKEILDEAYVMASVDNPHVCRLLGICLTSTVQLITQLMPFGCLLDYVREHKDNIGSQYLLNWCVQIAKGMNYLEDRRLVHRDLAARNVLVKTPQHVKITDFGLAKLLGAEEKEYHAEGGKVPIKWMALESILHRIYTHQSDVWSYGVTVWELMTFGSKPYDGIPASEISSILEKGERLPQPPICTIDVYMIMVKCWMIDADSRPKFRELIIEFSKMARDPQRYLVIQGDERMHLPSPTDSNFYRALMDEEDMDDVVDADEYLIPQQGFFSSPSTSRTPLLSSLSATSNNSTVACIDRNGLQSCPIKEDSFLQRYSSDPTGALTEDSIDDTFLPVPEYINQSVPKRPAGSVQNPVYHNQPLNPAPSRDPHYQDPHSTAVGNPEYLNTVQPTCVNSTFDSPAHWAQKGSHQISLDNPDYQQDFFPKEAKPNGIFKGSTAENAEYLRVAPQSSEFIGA

Consider `CC(CCN1CCCc2nc(C)c(C)cc21)=NOC[C@@H](O)COCc1ccco1`, for which the composite z-score in assay [1] is 1.53; in assay [5], 0.0346; in [7], 1.27; in assay [8] it was 2.32; in assay [9], 1.07; in [10] it was 1.15. In addition, the composite z-score is 1.22 in assay [11]; 1.57 in assay [12]; -0.216 in assay [13]; 1.56 in assay [15]; 1.22 in assay [16]; 1.76 in [17]. For the same compound, the composite z-score in [18] came to 1.6; in assay [19], 2.25; in [20], 1.96. The z-score in assay [2] was -1.86 (inactive); in assay [3] it was 0.544 (inactive); in assay [4], -0.831 (inactive); in assay [6] it was 0.798 (inactive); in assay [14] it was 0.58 (inactive).
As to `COc1ccc(OC[C@@H](CO)OC)cc1`, the composite z-score is -0.601 in [1]; -0.0777 in [5]; -0.185 in [7]; 0.802 in [8]; -0.176 in assay [9]; -0.0381 in assay [10]. The composite z-score in assay [11] is -0.276; in [12], -0.233; in [13] it was -0.401; in assay [15], 0.428; in assay [16], 0.405; in [17], 0.202. In addition, the composite z-score in [18] stood at 0.475; in [19], 0.321; in [20], 0.512. Moreover, the z-score in assay [2] was -0.368 (inactive); in assay [3], -0.199 (inactive); in assay [4], -0.302 (inactive); in assay [6], 0.418 (inactive); in assay [14], 1.18 (inactive).
Consider `COC(=O)[C@H](C)NC(=O)CCC1CC(OC(=O)NCc2ccc3c(c2)OCO3)CC2(CCCC(COC(=O)NCc3ccccc3)O2)O1` (stereo not given in full), for which the composite z-score was 1.23 in [1]; 1.64 in assay [5]; -0.157 in [7]; 0.888 in assay [8]; 1.09 in assay [9]; -0.0234 in assay [10]. Further, the composite z-score is 0.343 in [11]; -0.172 in [12]; -0.612 in assay [13]; 0.894 in assay [15]; 0.821 in assay [16]; 0.293 in assay [17]. Also, the composite z-score in assay [18] is 0.832; in assay [19], 0.893; in [20], -0.0611. For the same compound, the z-score in [2] is 0.24 (inactive); in assay [3], 0.532 (inactive); in assay [4] it was 0.274 (inactive); in assay [6], 0.326 (inactive); in [14], -0.66 (inactive).
For `COC(=O)[C@H](C)NC(=O)CCC1CC(OC(=O)NCc2cccc3ccccc23)CC2(CCCC(COC(=O)NCCC(C)C)O2)O1` (stereo not given in full), the composite z-score in assay [1] was 0.651; in [5] it was 1.84; in [7], -0.205; in [8] it was 0.352; in assay [9] it was 0.504; in [10] it was -0.112. Besides, the composite z-score in [11] was 1.41; in assay [12], -0.144; in [13], -0.391; in assay [15], 0.481; in [16], 0.247; in assay [17] it was 0.374. For the same compound, the composite z-score in assay [18] turned out to be 0.463; in assay [19], 0.188; in [20] it was 0.199. Moreover, the z-score in assay [2] is -0.518 (inactive); in assay [3], -1.07 (inactive); in [4] it was -0.642 (inactive); in assay [6] it was 0.384 (inactive); in [14], -0.119 (inactive).
Regarding `CC(=O)OC[C@H]1O[C@@H](ON=C(C)CCC(=O)OC[C@H]2O[C@H](C#Cc3ccccc3)C=C[C@@H]2Oc2ccc(C)cc2)[C@H](OC(C)=O)[C@@H](OC(C)=O)[C@@H]1OC(C)=O`, the composite z-score in assay [1] was 1.54; in assay [5], 2.3; in [7], -0.122; in assay [8] it was 1.36; in assay [9] it was 0.936; in [10], -0.0455. Besides, the composite z-score was 0.888 in [11]; -0.148 in assay [12]; -0.561 in [13]; 0.782 in assay [15]; 1.11 in assay [16]; 0.603 in assay [17]. The results for the composite z-score in [18], in assay [19] and in assay [20] were 0.786, 0.911 and -0.0231, respectively. Moreover, the z-score in assay [2] was 0.82 (inactive); in [3], 0.882 (inactive); in assay [4], -0.211 (inactive); in [6] it was 0.142 (inactive); in assay [14], -0.188 (inactive).
